A number with no mark means an inactive call. Records with an inconclusive call do not appear. Activity calls are given as the source filed them. Unless noted, calls follow the shape of the dose curve; as a rule, active = well fitted curve in either direction with a large enough effect (not every such curve was filed as active); inconclusive = small, poorly fitted or top-dose-only effect, or another doubt; inactive = flat fitted curve, though single readings scatter.
Key:
[1] = AP1 Signaling Pathway (AID 357); details: ME-180 AP-1-bla reporter, EGF-induced, beta-lactamase ratio, 5 h; at 17.2 µM (top of the series) unless noted;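 also: ME-180 reporter cells stimulated with EGF at its EC50 level; % is scaled to controls: 0 for no effect and ±100 for the full control effect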
Method in brief: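 A ratiometric CCF4 readout (405 nm excitation; 460 and 530 nm emission) quantified AP-1-driven beta-lactamase in ME-180 cells after 5 h with compound and EC50 EGF; AC50 values were derived for activators and inhibitors.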

[2] = NFAT Signaling Pathway (AID 444); details: Jurkat NFAT-bla M1, carbachol, beta-lactamase ratio, 5 h; at 17.2 µM (top of the series) unless noted;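 also: carbachol stimulus at about its EC50 of 1 µM final; % is scaled to controls: 0 for no effect and ±100 for the full control effect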
Method in brief: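 Read-out: CCF4 FRET ratio (460 nm/530 nm) after 1 h RT dye loading, used for %activity and AC50 from titration series. Cells: Jurkat NFAT-β-lactamase/M1 line, treated with compound plus 1 uM carbachol for 5 h, 37 °C.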

[3] = Stat Signaling Pathway (AID 446); details: ME-180 (cervical carcinoma) SIE beta-lactamase reporter, IL-6 stimulated, 5 h; at 17.2 µM (top of the series) unless noted;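 also: ME-180 cervical cancer cells given 40 pM IL-6 alongside compound; SIE-controlled beta-lactamase reporter measured as 460/530 nm FRET emission ratio; % is scaled to controls: 0 for no effect and ±100 for the full control effect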
Method in brief: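 IL-6/STAT signaling read in ME-180 cells via an SIE beta-lactamase reporter. Stimulus was 40 pM IL-6 (its AC50) for 5 hrs, so both activation and inhibition register.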

[4] = target: Glucocorticoid receptor (Homo sapiens) (UniProt P04150); experiment: GR-GFP Redistribution (AID 450;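 active = compounds whose dose series gives a full or clear partial fitted curve of increased nuclear translocation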; also: potency is read from the fitted curve at half-maximal effect)
Chain of Glucocorticoid receptor (Homo sapiens) (P04150 whole entry, looked up): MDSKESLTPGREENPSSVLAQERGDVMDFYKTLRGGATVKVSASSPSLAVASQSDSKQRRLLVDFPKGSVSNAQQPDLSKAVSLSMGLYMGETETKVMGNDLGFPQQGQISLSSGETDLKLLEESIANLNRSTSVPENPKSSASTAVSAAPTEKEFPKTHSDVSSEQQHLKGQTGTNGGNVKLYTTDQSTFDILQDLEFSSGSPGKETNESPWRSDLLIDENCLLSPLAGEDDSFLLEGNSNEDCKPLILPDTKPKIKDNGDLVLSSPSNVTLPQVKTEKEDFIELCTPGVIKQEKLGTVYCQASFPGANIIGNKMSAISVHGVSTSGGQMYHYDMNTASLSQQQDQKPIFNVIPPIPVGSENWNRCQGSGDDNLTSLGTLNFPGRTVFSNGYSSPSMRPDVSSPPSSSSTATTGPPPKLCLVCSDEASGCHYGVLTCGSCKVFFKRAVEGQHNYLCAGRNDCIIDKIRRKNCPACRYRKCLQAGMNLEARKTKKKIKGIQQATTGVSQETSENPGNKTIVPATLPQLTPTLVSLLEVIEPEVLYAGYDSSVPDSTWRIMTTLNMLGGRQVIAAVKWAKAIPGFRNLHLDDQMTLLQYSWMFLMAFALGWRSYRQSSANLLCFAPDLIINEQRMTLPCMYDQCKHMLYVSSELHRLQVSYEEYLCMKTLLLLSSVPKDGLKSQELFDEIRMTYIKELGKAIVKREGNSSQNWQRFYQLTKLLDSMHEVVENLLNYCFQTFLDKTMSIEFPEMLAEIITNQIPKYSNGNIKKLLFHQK

| SMILES | activity change, negative = inhibition [1] [%] | activity change, negative = inhibition [2] | activity, negative = inhibition [3] [%] | Potency [4] [µM] |
| --- | --- | --- | --- | --- |
| Nc1ccc(Cl)cc1/C(=N/O)c1ccccc1 | -16.4 | -13.5% | -5.27 | > 20.6 |
| O=C(NCC(F)(F)F)N1CCOCC1 | 6.11 | 0.794% | -4.01 | > 20.6 |
| CCCc1nnc(SCc2ccc(OCC)cc2)n1N | 4.67 | 7.42% | 10.4 | > 20.6 |
| COC(=O)c1[nH]c(C)c(/C(O)=C2\C(=O)C(=O)N(CCN3CCOCC3)C2c2ccccc2OC)c1C (stereo not given) | 3.47 | 17.3% | -6.01 | > 20.6 |
| COc1cccc(-c2nn3c(-c4ccccn4)nnc3s2)c1 | -5.18 | -17% | 9.86 | > 20.6 |
| C1CNCCNCCCNCCNC1 | 1.85 | 2.39% | -11.5 | > 20.6 |
| COC(=O)c1ccc(N2C(=O)CC(N3CCN(C(=O)c4ccco4)CC3)C2=O)cc1 (stereo not given) | 3.9 | -1.87% | 0.889 | > 20.6 |
| Cn1c(NCc2ccccc2)nc2c1c(=O)n(Cc1ccccc1)c(=O)n2C | -27.4 | -0.651% | -21.1 | > 20.6 |
| Cc1cccc(OCC(=O)N2CCC(N3CCOCC3)CC2)c1 | -0.218 | 6.61% | 2.76 | > 20.6 |
| O=S(=O)(c1ccccc1)N1CCC(N2CCN(c3ccccc3)CC2)CC1 | -9.33 | 6.66% | 5.78 | > 20.6 |
| CC(=O)N1CCC2(CC1)C(C#N)=C(N)Oc1n[nH]c(C(F)(F)F)c12 | 8.06 | -24.1% | 5.71 | > 20.6 |
| Cc1cc(=O)oc2cc(OCCSCCN3CCOCC3)ccc12 | -6.35 | 3.73% | -0.537 | > 20.6 |
| CCOC(=O)CNC(=O)CNC(=O)c1ccc(OC)cc1 | 8.37 | -1.87% | 14.1 | > 20.6 |
| C=CCOc1nc2c(c(=O)n(C)c(=O)n2C)n1Cc1ccc(Cl)cc1Cl | 4.26 | -9.88% | -16.6 | > 20.6 |
| Cc1cc(C)c2c(N)c(C(=O)c3ccccc3)oc2n1 | 1.21 | 3.96% | -8.9 | > 20.6 |
| CC(C)CCNc1nc2c(cc1C#N)COC(C)(C)C2 | -23.1 | 4.17% | 4.4 | > 20.6 |
| COc1ccccc1Cn1c2nc3ccccc3nc2c2c(=O)n(CC(C)C)cnc21 | -14.3 | 4.7% | -12.8 | > 20.6 |
| CC(=O)Nc1ccc(S(=O)(=O)Nc2nc3n(n2)C(c2ccccc2)CC(=O)N3)cc1 (stereo not given) | 4.99 | 2.5% | 1.09 | > 20.6 |
| Cc1nc2sc(C)c(C)c2c(=O)o1 | -1.58 | 4.96% | -1.71 | > 20.6 |
| COc1ccc(/C(O)=C2/C(=O)C(=O)N(CCCN(C)C)C2c2ccccc2)cc1OC (stereo not given) | -9.48 | -0.461% | 8.71 | > 20.6 |
| Nc1nc2n(n1)C(c1ccc(F)cc1)CC(c1ccc(F)cc1)N2 (stereo not given) | -1.23 | 10.7% | 5.35 | > 20.6 |
| O=C(c1cccc(Cl)c1)N1CCN(C(=O)c2ccccc2F)CC1 | -14.3 | 0.199% | -11.1 | > 20.6 |
| COc1ccc2[nH]c(C)c(C(=O)CN3CC(C)OC(C)C3)c2c1 (stereo not given) | 0.748 | -1.69% | 2.01 | > 20.6 |
| CSc1sc(C(=O)O)c2c1C(=O)CCC2 | 12.2 | -0.427% | 3.35 | > 20.6 |
| CCOC(=O)CSC1=C(C#N)C(c2ccc3c(c2)OCO3)CC(=O)N1 (stereo not given) | -5.02 | 4.11% | 3.81 | > 20.6 |

| SMILES | activity change, negative = inhibition [1] [%] | activity change, negative = inhibition [2] | activity, negative = inhibition [3] [%] | Potency [4] [µM] |
| --- | --- | --- | --- | --- |
| COC(=O)c1c(C)noc1-c1cc(C)on1 | 10.7 | 10.8% | 8.94 | > 20.6 |
| COCCCn1c(C)nc2c(c1=O)c1nc3ccccc3nc1n2CCc1ccccc1 | -6.69 | -1.98% | -10 | > 20.6 |
| CCn1c(SCC(=O)NCc2ccco2)nnc1-c1ccc(N)cc1 | 0.344 | 16.3% | -0.962 | > 20.6 |
| Cc1cc(C)n(CC2CC(=O)N(c3ccc(Cl)c(Cl)c3)C2=O)n1 (stereo not given) | -14.3 | -11.5% | 0.577 | > 20.6 |
| COC(=O)c1ccccc1OCc1cccc(C)n1 | -1.62 | -4.22% | -5.73 | > 20.6 |
| Cc1cc(C)cc(CC2CC(=O)N(c3cc(C)on3)C2=O)c1 (stereo not given) | -8.62 | -3.65% | -12.9 | > 20.6 |
| CC(C)Cc1[nH]c(=O)c(C#N)c2c1COC(C)(C)C2 | 9.17 | 17.3% | 2.18 | > 20.6 |
| COc1cc(C)nc(Oc2ccc(=O)n(C)n2)n1 | 8.82 | -8.27% | 1.84 | > 20.6 |
| COc1ccc(C2CC(=O)C(C=NCCN3CCOCC3)=C(O)C2)cc1 (stereo not given) | 18.9 | -9.07% | -0.652 | > 20.6 |
| CNC(=O)C1CC(=O)N(Cc2ccccc2)C(=Nc2ccc(OC)cc2)S1 (stereo not given) | -3.9 | 4.86% | -6.63 | > 20.6 |
| COCc1[nH]nc2c1C(c1cccc(OC)c1)C(C#N)=C(N)O2 (stereo not given) | -19.1 | -19.7% | -11 | > 20.6 |
| COc1ccc(C2(CN(C(C)=O)C(C)=O)CCCC2)cc1OC | 4.19 | 4.27% | 1.89 | > 20.6 |
| Cc1cc2c(c(=O)n1Cc1cccnc1)C(c1ccccc1)C(C#N)=C(N)O2 (stereo not given) | -14.1 | 3.75% | -17 | > 20.6 |
| CN(C)CCCOC(=O)C1c2ccccc2Oc2ccccc21 | 9.34 | -63.3% (active) | -0.433 | > 20.6 |
| CCOC(=O)CC(=O)CSc1nnc2sc3ccccc3n12 | 6.11 | -0.0909% | 7.94 | > 20.6 |
| Cc1cc(C)n(-c2nnc(C)n2/N=C/c2ccco2)n1 | 4.26 | -7.08% | 2.31 | > 20.6 |
| CCC(=O)Nc1ccc(-c2nnc(SCC(=O)NCC3CCCO3)n2C)cc1 (stereo not given) | -2.29 | -1.98% | 1.52 | > 20.6 |
| CCc1cccc(CC)c1N(COC)C(=O)Cn1nnc2ccccc21 | -10.2 | 10% | -3.83 | > 20.6 |
| COc1cc(C2C(C(C)=O)=C(O)C(=O)N2c2ccc(Br)cn2)ccc1O (stereo not given) | 2.47 | -15.5% | -8.75 | > 20.6 |
| COc1cc(-c2cc(C(F)(F)F)n3ncc(C(=O)O)c3n2)cc(OC)c1OC | 3.69 | 3.34% | 1.42 | > 20.6 |
| Nc1nc2n(n1)C(c1cccs1)CC(c1ccc(Br)cc1)N2 (stereo not given) | 0.611 | 11% | 4.42 | > 20.6 |
| Cc1nc2c(o1)CCc1ccccc1C2N1CCN(C)CC1 (stereo not given) | 22.5 | -82.4% (active) | 3.94 | > 20.6 |
| CC(=O)Nn1cnc2c(c1=O)C1(CCCC1)Cc1ccccc1-2 | -8.59 | -0.355% | 10.3 | > 20.6 |
| COc1ccc(CC(=O)OCN2C(=O)c3ccccc3C2=O)cc1 | 11.9 | -7.12% | -0.768 | > 20.6 |
| COc1cc(-c2nn3c(-c4ccco4)nnc3s2)cc(OC)c1OC | -2.59 | -0.323% | -1.97 | > 20.6 |

Reference: PubChem BioAssay (NCATS)
